Assay outcomes deposited in PubChem BioAssay by several laboratories.
Only some compounds are listed: those with a hit (about 2.9% of all), similar ones and a draw of the others.
PP1 counter: counter-screen for PP5 inhibitors: inhibitors of human PP1-alpha; purified PP1alpha, OMFP fluorescence; P62136; AID 2235; actives 0.9% (n = 320,000); inhibition, % at 6.7 µM;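 active = inhibition above the mean inhibition of all tested compounds plus 3 SD, computed separately for each screening campaign, cut at about 15% in these data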
Exocytosis inh: blocks lytic granule exocytosis. TALL-104 LAMP-1 surface exposure, flow cytometry; cells stimulated with thapsigargin and PMA. inhibition, % at 10 µM. actives 0.66% (n = 360,000);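 active = inhibition above about 55%, limit read from the data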
NadD block: NadD (S. aureus) enzyme inhibition; purified NadD enzyme, colorimetric absorbance read-out; inhibition, % at 20 µM; actives 0.78% (n = 360,000); in the data active = inhibition above about 26%
B2AR ag: activates human beta-2 adrenergic receptor causing internalization; P07550; Am2.2-beta2AR cells, FAP receptor internalization, flow cytometry; response, % (test concentration not listed); actives 0.43% (n = 340,000); AID 504454;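 active = response above a set limit, near 3 SD of response in nonfluorescent compounds, cut at about 42% in these data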
GRK2 inh: human GRK2 inhibition via aptamer displacement; P25098; bead flow cytometry, FAM-aptamer displacement from GRK2; inhibition of aptamer binding, % at 10 µM; actives 0.59% (n = 330,000); AID 488847;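 active = inhibition of aptamer binding above 40%, roughly 3 SD of noise, on plates passing a quality check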;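 note: median bead fluorescence of bound FAM aptamer so fluorescent compounds give negative values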
Target sequence (P25098 whole entry, looked up): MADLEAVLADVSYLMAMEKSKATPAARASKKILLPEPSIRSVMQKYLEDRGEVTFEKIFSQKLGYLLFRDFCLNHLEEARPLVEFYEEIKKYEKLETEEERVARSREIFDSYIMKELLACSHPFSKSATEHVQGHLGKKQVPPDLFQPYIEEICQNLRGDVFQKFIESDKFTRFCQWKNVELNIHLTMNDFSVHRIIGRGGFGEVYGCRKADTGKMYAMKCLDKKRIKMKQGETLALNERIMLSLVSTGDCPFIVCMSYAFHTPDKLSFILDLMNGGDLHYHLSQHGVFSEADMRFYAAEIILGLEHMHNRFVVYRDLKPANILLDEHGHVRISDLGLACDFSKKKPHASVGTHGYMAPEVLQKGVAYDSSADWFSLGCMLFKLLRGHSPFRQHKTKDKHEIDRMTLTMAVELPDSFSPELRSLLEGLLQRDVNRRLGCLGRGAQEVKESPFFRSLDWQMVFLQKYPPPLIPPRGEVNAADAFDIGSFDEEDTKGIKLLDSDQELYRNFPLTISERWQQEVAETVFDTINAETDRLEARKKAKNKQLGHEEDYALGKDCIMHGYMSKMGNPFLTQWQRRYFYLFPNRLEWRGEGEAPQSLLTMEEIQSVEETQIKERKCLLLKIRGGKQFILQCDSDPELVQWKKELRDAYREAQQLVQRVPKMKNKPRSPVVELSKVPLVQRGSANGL
NadD conf: confirmation of Staphylococcus aureus NadD inhibitors; shares compounds with NadD block; purified S. aureus NadD, colorimetric enzyme assay; inhibition, % at 20 µM; actives 13% (n = 2,000); AID 624309; in the data active = inhibition mostly above about 42%, no sharp cut-off; inactive = mostly below about 42%
Active calls of the source: *; . = no result given.

SMILES	PP1 counter	Exocytosis inh	NadD block	B2AR ag	GRK2 inh	NadD conf
C=CCn1c(C)nnc1SCC(=O)Nc1ccccc1C(=O)NC1CC1	.	17	-2	6	.	.
CCCN(CCC)CC(O)CN1C(=O)N(CN2C(=O)N(CC(O)CN(CCC)CCC)C(=O)C2(C)C)C(C)(C)C1=O (centres undefined)	-2	8	3	3	5	.
N=c1c(C(=O)NCc2ccco2)cc2c(=O)n3ccccc3nc2n1CCc1ccccc1	6	19	18	7	1	.
Cc1cc(C)c2nc(NNC(=O)c3cc(=O)c4ccccc4o3)sc2c1	6	2	59*	3	0	62*
O=C(Cc1csc(Nc2nc(=S)[nH]c3ccccc23)n1)N1CCN(c2cccc(Cl)c2)CC1	-3	-1	55*	0	0	8
N#Cc1ccc(CN(Nc2ccccc2)c2ccccc2)cc1	.	3	3	.	.	.
O=C(Nc1ccc(S(=O)(=O)Nc2ncccn2)cc1)c1nn(Cc2ccccc2)c(=O)c2ccccc12	5	-6	34*	13	4	35
O=C(NCc1ccccc1)c1cc(C2CCCCN2C(=O)c2ccc3c(c2)CCO3)on1 (centres undefined)	.	0	0	.	.	.
O=C(CSc1n[nH]c(=O)[nH]c1=O)Nc1ccc(Br)cc1Br	-4	-2	6	5	0	.
CCCCn1c(NC(=O)c2ccccc2)c(C#N)c2nc3ccccc3nc21	.	14	33*	-21	.	43
C=CCOc1ccc(NC(=O)C(=O)NCCCn2ccnc2)cc1	-3	-2	-2	1	1	.
N#CCCN(Cc1ccccc1)C(c1ccnc2ccccc12)c1nnnn1-c1ccc2c(c1)OCCO2 (centres undefined)	.	-6	9	.	.	.
COc1cccc(C(=O)Oc2c(Br)cc(Br)cc2/C=N/NC(=O)c2cc(C)[nH]n2)c1	6	1	42*	5	1	8
CCc1ccc([C@@H]2CC=C(C(=O)O)[C@H](c3ccc(C)cc3)N2S(=O)(=O)c2ccc(C)cc2)cc1	.	1	12	5	0	.
CCn1nc(C)cc1C(=O)N1CCCC(N2CCN(c3cccc(Cl)c3)CC2)C1 (centres undefined)	-6	-2	-5	4	0	.
Nc1cccc2c(=O)c3ccccc3[nH]c12	16*	-5	29*	1	0	-3
COc1ccc(C(=O)NCC(=O)OCC(=O)c2ccc3c(c2)NC(=O)CO3)cc1	-1	3	-1	5	5	.
COc1ccc(S(=O)(=O)Nc2cc3c4c(c2)CCC(=O)N4CCC3)cc1C	0	-6	-1	5	2	.
CCOc1ccc(CCN2C(=S)N([C@@H](Cc3ccc(O)cc3)CN3CCC[C@@H]3CN3C(=S)NC[C@@H]3CC(C)C)C[C@@H]2Cc2ccc(O)cc2)cc1	.	55	48*	.	.	39
Cc1nn(C(C)C(=O)NC2CCCCCC2)c(=O)c2nn(-c3ccccc3)c(C)c12 (centres undefined)	0	-2	-3	-4	0	.
O=C(N/N=C/c1ccco1)c1cccc(N2Cc3ccccc3C2)c1	13	3	35*	-2	2	47
O=C(Nc1cccc(-c2csc(Nc3cccc(C(F)(F)F)c3)n2)c1)c1cc([N+](=O)[O-])cc(C(F)(F)F)c1	-2	9	37*	2	4	1
CC(C)(C)CN1CCC(Oc2cccc(C(=O)N3CCNC(=O)C3(C)C)c2)CC1	-3	1	-7	1	2	.
O=C(CN1CCc2ccccc21)Nc1ccc2c(c1)OCO2	5	-1	56*	-4	1	8
CCCCNC(=O)C1CCN(S(=O)(=O)N2CCCCCC2)CC1	-2	-9	-2	-4	0	.
SMILES	PP1 counter	Exocytosis inh	NadD block	B2AR ag	GRK2 inh	NadD conf
COc1cc2c(cc1NC(=O)c1cc(-c3ccncc3)nc3ccccc13)oc1ccccc12	15*	1	48*	28	0	5
O=[N+]([O-])c1ccc(N/N=C/c2sc(N3CCOCC3)nc2-c2ccccc2)c(S(=O)(=O)Nc2ccccc2Cl)c1	.	2	75*	-295	.	6
CCN(CC)c1ccc(/C=N/NC(=O)c2nnn(-c3nonc3N)c2-c2ccc(C)cc2)cc1	8	-6	47*	16	4	25
COc1ccccc1NS(=O)(=O)c1cc(NC(=O)Nc2cccc(C)c2)ccc1N1CCCCC1	10	4	30*	6	0	47
O=C(CSc1ccc(Br)c2cccc(Cl)c12)Nc1ccc(S(=O)(=O)Nc2nccs2)cc1	9	-1	71*	9	1	31*
CCOC(=O)c1sc2nc3c(SCCC#N)cc(C(=O)c4cc(F)ccc4O)cn3c(=O)c2c1C	-2	-1	33*	-1	4	-8
O=C(NNC(=O)c1cc(-c2ccccc2)nc2ccccc12)Nc1cccc(Cl)c1	3	16	10	12	0	.
CCc1ccc2[nH]c(=O)c(CN(CCN(C)C)C(=S)NCc3ccco3)cc2c1	-2	1	37*	1	0	-34
CC(OC(=O)c1ccccc1NCc1ccco1)C(=O)Nc1ncc(Cl)cc1Cl (centres undefined)	3	-6	0	-1	0	.
O=C(Nc1ccccc1Cl)C(Cl)C(=O)c1ccccc1 (centres undefined)	.	-3	-1	6	.	.
CCc1ccccc1NC(=O)CCc1c(C)nn(-c2ccc(N3CCOCC3)nn2)c1C	0	8	0	-14	6	.
O=C(/C=C/c1ccco1)Nc1ccc(N2CCCC2)cc1	2	1	36*	-16	0	5
Cc1ccc(Cn2c(=N)c(C(=O)NCc3ccco3)cc3c(=O)n4ccccc4nc32)cc1	16*	28	43*	27	0	39
CCC(=O)N(C1=C(NC)C(=O)c2ccccc2C1=O)C(C)C	1	0	1	-5	0	.
Nc1nonc1-n1nnc(C(=O)N/N=C/c2c(Cl)cccc2Cl)c1CSC1=NCCS1	-5	6	34*	0	0	39
COc1ccc(Cc2c(C3CCCCC3)nc3c(Cl)cc(C(F)(F)F)cn23)c(C)c1	.	-4	31*	.	.	13
NS(=O)(=O)c1ccc(CCNC(=O)c2ccc(NC3=NC4CS(=O)(=O)CC4S3)cc2)cc1 (centres undefined)	-3	-5	-1	-2	0	.
O=C1Nc2ccccc2N=C(c2ccc3c(c2)OCO3)C1N(C(=O)c1ccnc2ccccc12)c1ccccc1 (centres undefined)	.	-2	13	.	.	.
Cc1ccc(S(=O)(=O)N2C[C@H]3n4c(=O)ccc(=O)n4C[C@H](OC(=O)NCC4CCCCC4)[C@@]3(O)C2)cc1	.	-6	3	.	.	.
O=C1NC[C@H](Cc2ccc(O)cc2)N(C[C@@H]2CCCN2C[C@H](Cc2ccccc2)N2C[C@H](Cc3ccccc3)N(CC3CCCCCC3)C(=O)C2=O)C1=O	.	3	52*	.	.	43
CC(C)(C)NC(=O)C(CCc1ccccc1)n1c(=O)c(-c2cc3ccccc3[nH]2)nc2ccccc21 (centres undefined)	.	16	.	.	.	.
